Laboratory results from PubChem BioAssay (Tox21).
Records with an inconclusive call do not appear. The source made the active and inactive calls. Unless noted, the call rests on the fitted dose curve; in most records, active means well fitted curve in the direction sought with a large enough effect in the repeat runs; inconclusive means weak or mixed curves; inactive means no such curve, though single readings can be large; an effect the other way counts as inactive or inconclusive.

Key:
[1] = qHTS assay to identify aromatase inhibitors - cell viability counter screen (AID 743084);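 further: cells stimulated with testosterone during compound exposure; nearly all actives have a fitted effect of over 55% in size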
[2] = molecular target: Aryl hydrocarbon receptor (Homo sapiens) (UniProt P35869); experiment: qHTS assay to identify small molecule that activate the aryl hydrocarbon receptor (AhR) signaling pathway (AID 743085);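 further: HG2L7.5c1 human HepG2 liver cells with stably integrated DRE-driven firefly reporter; series mostly up to about 70 µM; nearly all actives have a fitted effect of over 15% in size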
Procedure, shortened: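 Cell line HG2L7.5c1 (human hepatoma, 20× DRE-luc). Plated, 5 h 37C, compound/DMSO added, 24 h 37C. CellTiter-Fluor 30 min 37C → fluorescence; then ONE-Glo 30 min RT → luminescence.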

[3] = qHTS assay to identify small molecule that activate the aryl hydrocarbon receptor (AhR) signaling pathway - cell viability counter screen (AID 743086);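 further: HepG2 liver cells carrying the AhR DRE luciferase reporter; series mostly up to about 70 µM; nearly all actives have a fitted effect of over 45% in size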
Procedure, shortened: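 HepG2-AhR-luc (HG2L7.5c1) cells, 4000/well, were preincubated 5 h at 37C, exposed to compound in qHTS format for 24 hr at 37C, then given CellTiter-Fluor for 30 min; viability was read as fluorescence in the reporter wells.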

[4] = molecular target: Peroxisome proliferator-activated receptor gamma (Homo sapiens) (UniProt P37231); experiment: qHTS assay to identify small molecule agonists of the peroxisome proliferator-activated receptor gamma (PPARg) signaling pathway (AID 743094; active means well fitted activation curve with a large enough effect in the signal ratio in the repeat runs, not every such curve was filed as active; the % refers to the signal ratio)
Procedure, shortened: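 Agonism was assessed in a beta-lactamase reporter system, HEK293H cells with a stably integrated UAS-bla construct under PPARg control; the 17 h treatment at 37C preceded a 1 h room-temperature FRET substrate read.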

[5] = qHTS assay to identify small molecule antagonists of the peroxisome proliferator-activated receptor gamma (PPARg) signaling pathway - cell viability counter screen (AID 743194); further: nearly all actives have a fitted effect of over 55% in size
Procedure, shortened: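 PPARg-UAS-bla HEK293H cells were plated, rested 5 h at 37 C, then treated with compounds plus rosiglitazone (50 nM final) for 17 h at 37 C; viability was then read by CellTiter-Glo luminescence after 30 min at room temperature.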

[6] = qHTS assay for small molecule agonists of the antioxidant response element (ARE) signaling pathway (AID 743202; active means well fitted activation curve with a large enough effect in the signal ratio in the repeat runs, not every such curve was filed as active; the % refers to the signal ratio)
Procedure, shortened: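 Following a 16 h, 37 C exposure of reporter HepG2 cells (ARE-driven beta-lactamase, 2,000 cells/well) to compounds, FRET substrate was applied for 2 h at room temperature and fluorescence intensity recorded.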

[7] = qHTS assay for small molecule agonists of the antioxidant response element (ARE) signaling pathway - cell viability counter screen (AID 743203; calls by dose curve; further: nearly all actives have a fitted effect of over 55% in size)
Procedure, shortened: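 ATP content via CellTiter-Glo luminescence served as the viability measure. Cells: ARE-bla HepG2, 2,000 per well. Exposure: 16 hrs, 37C/5% CO2.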

[8] = qHTS assay for small molecule activators of the heat shock response signaling pathway - cell viability counter screen (AID 743209); further: nearly all actives have a fitted effect of over 50% in size
Procedure, shortened: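 Compounds dissolved in DMSO were added to overnight-plated HSE-bla HeLa cells and left 5 h at 37 C. Cell viability was quantified by luminescence using CellTiter-Glo.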

[9] = qHTS assay for small molecule activators of the heat shock response signaling pathway (AID 743210; active means well fitted activation curve with a large enough effect in the signal ratio in the repeat runs, with a control signal flat, not every such curve was filed as active; the % refers to the signal ratio; further: series mostly up to about 63 µM)
Procedure, shortened: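 Heat shock element–beta-lactamase HeLa reporter cells; qHTS with compounds for 5 h at 37 C; detection by FRET substrate fluorescence after 2.5 h at RT.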

[10] = qHTS assay to identify small molecule agonists of the peroxisome proliferator-activated receptor delta (PPARd) signaling pathway - cell viability counter screen (AID 743211); further: nearly all actives have a fitted effect of over 55% in size
Procedure, shortened: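 HEK293H PPARd-bla, 3000 cells/well; 5 h preincubation 37C/5% CO2; cpd in DMSO, 17 h 37C; B/G FRET substrate 2 h RT; CellTiter-Glo 30 min RT, luminescence.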

[11] = molecular target: Peroxisome proliferator-activated receptor delta (Homo sapiens) (UniProt Q03181); experiment: qHTS assay to identify small molecule agonists of the peroxisome proliferator-activated receptor delta (PPARd) signaling pathway (AID 743212; calls by dose curve)
Procedure, shortened: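 Beta-lactamase reporter read by fluorescence (LiveBLAzer B/G FRET, 2 h, room temperature). Test agents, in DMSO, incubated at 37 C with PPARd-bla HEK293H cells.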

[12] = qHTS assay to identify small molecule antagonists of the peroxisome proliferator-activated receptor delta (PPARd) signaling pathway - cell viability counter screen (AID 743213); further: nearly all actives have a fitted effect of over 50% in size
Procedure, shortened: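 In this counter screen, HEK293H cells carrying a UAS-beta-lactamase reporter are co-treated with test compounds and 300 nM L165041 (final) for 17 h at 37 C; cell viability is quantified by CellTiter-Glo luminescence.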

[13] = molecular target: Peroxisome proliferator-activated receptor delta (Homo sapiens) (UniProt Q03181); experiment: qHTS assay to identify small molecule antagonists of the peroxisome proliferator-activated receptor delta (PPARd) signaling pathway (AID 743215; active means well fitted inhibition curve with a large enough effect in the signal ratio in the repeat runs, not every such curve was filed as active; the % refers to the signal ratio;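 further: cells stimulated with agonist L165041 at 300 nM final during compound exposure; series mostly up to about 62 µM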)
Procedure, shortened: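 Here, a reporter line (HEK293H, beta-lactamase under a UAS) measures PPARd signaling. Compounds are tested against agonist L165041 at 300 nM final concentration over 17 h at 37 C, with fluorescence read after substrate.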

[14] = qHTS assay to identify small molecule antagonists of the farnesoid-X-receptor (FXR) signaling pathway - cell viability counter screen (AID 743221; active means well fitted cell-killing curve with a large enough effect in the repeat runs, not every such curve was filed as active; further: nearly all actives have a fitted effect of over 50% in size)
Procedure, shortened: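 Luminescence from CellTiter-Glo measures cytotoxicity in GeneBLAzer FXR-UAS-bla HEK 293T cells. Cells were exposed to compounds with 50 uM chenodeoxycholic acid (final) for 16 h at 37 C, in wells also used for the reporter readout.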

[15] = molecular target: Vitamin D3 receptor (Homo sapiens) (UniProt P11473); experiment: qHTS assay to identify small molecule agonists of the vitamin D receptor (VDR) signaling pathway (AID 743222; calls by dose curve)
Procedure, shortened: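 Tox21 cell reporter format: VDR-bla line, 16 h compound exposure in 5% CO2 at 37C, then fluorescence intensity after 2 h with LiveBLAzer B/G FRET substrate.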

[16] = qHTS assay to identify small molecule agonists of the farnesoid-X-receptor (FXR) signaling pathway - cell viability counter screen (AID 743218); further: nearly all actives have a fitted effect of over 45% in size
Procedure, shortened: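 Quantitative HTS counter screen measuring ATP-based viability via CellTiter-Glo luminescence in HEK 293T cells carrying a UAS-driven beta-lactamase reporter, after 16 h compound exposure at 37 C.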

[17] = molecular target: Vitamin D3 receptor (Homo sapiens) (UniProt P11473); experiment: qHTS assay to identify small molecule antagonists of the vitamin D receptor (VDR) signaling pathway (AID 743223; active means well fitted inhibition curve with a large enough effect in the signal ratio in the repeat runs, not every such curve was filed as active; the % refers to the signal ratio)
Procedure, shortened: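 Antagonist mode uses 1alpha,25-dihydroxyvitamin D3 at 3 nM final as stimulus. VDR-bla cells receive compounds in DMSO, incubate 16 h at 37C, then a beta-lactamase FRET substrate for 2 h at room temperature before fluorescence measurement.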

[18] = molecular target: Peroxisome proliferator-activated receptor gamma (Homo sapiens) (UniProt P37231); experiment: qHTS assay to identify small molecule antagonists of the peroxisome proliferator-activated receptor gamma (PPARg) signaling pathway (AID 743191; calls by dose curve; further: series mostly up to about 63 µM; nearly all actives have a fitted effect of over 30% in size)
Procedure, shortened: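 GeneBLAzer PPARg UAS-bla HEK293H cells carrying a UAS-driven beta-lactamase reporter were plated at 3000 cells/well, preincubated 5 h at 37C, then given compound for 17 h at 37C; LiveBLAzer B/G FRET substrate was read after 1 h at room temperature.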

[19] = molecular target: Bile acid receptor (Homo sapiens) (UniProt Q96RI1); experiment: qHTS assay to identify small molecule antagonists of the farnesoid-X-receptor (FXR) signaling pathway (AID 743217; active means well fitted inhibition curve with a large enough effect in the signal ratio in the repeat runs, not every such curve was filed as active; the % refers to the signal ratio)
Procedure, shortened: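 Test compounds are pin-transferred onto FXR-bla HEK 293T cells, then chenodeoxycholic acid is added at 50 uM final. After 16 h at 37 °C, LiveBLAzer B/G substrate is applied for 2 h at room temperature and fluorescence read.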

[20] = molecular target: Bile acid receptor (Homo sapiens) (UniProt Q96RI1); experiment: qHTS assay to identify small molecule agonists of the farnesoid-X-receptor (FXR) signaling pathway (AID 743220; active means well fitted activation curve with a large enough effect in the signal ratio in the repeat runs, not every such curve was filed as active; the % refers to the signal ratio)
Procedure, shortened: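 FXR-UAS-bla HEK 293T cells carrying a UAS-driven beta-lactamase reporter were plated for 5 h at 37C/5% CO2, then exposed to DMSO-dissolved Tox21 10K compounds for 16 h at 37C. A LiveBLAzer B/G FRET substrate was loaded for 2 h at room temperature before fluorescence reading.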

Measured: Potency

Chain of Peroxisome proliferator-activated receptor delta (Homo sapiens) (Q03181 whole entry, looked up): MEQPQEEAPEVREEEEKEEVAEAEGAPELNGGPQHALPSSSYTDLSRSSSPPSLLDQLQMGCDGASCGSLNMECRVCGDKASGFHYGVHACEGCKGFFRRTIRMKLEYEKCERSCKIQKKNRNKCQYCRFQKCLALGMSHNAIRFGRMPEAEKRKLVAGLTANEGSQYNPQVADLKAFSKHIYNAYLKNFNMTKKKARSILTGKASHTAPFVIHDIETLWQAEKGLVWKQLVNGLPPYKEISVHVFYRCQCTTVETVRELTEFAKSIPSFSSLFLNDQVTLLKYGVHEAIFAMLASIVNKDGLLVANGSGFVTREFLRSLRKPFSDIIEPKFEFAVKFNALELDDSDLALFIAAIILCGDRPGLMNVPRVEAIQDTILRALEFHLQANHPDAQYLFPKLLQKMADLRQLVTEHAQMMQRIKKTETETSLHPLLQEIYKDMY
Chain of Peroxisome proliferator-activated receptor gamma (Homo sapiens) (P37231 whole entry, looked up): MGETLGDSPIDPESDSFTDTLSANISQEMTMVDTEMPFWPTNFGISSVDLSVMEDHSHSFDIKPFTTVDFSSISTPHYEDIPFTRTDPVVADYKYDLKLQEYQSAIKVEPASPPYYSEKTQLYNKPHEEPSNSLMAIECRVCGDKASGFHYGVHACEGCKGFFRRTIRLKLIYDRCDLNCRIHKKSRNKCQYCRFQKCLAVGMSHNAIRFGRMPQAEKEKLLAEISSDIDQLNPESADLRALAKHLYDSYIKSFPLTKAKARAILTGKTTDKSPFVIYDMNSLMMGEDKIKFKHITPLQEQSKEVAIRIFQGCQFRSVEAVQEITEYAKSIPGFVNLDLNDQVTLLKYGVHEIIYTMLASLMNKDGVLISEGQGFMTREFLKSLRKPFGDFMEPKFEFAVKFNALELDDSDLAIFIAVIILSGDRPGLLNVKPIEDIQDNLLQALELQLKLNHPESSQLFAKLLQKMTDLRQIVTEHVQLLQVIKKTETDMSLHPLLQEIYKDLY
Chain of Bile acid receptor (Homo sapiens) (Q96RI1 whole entry, looked up): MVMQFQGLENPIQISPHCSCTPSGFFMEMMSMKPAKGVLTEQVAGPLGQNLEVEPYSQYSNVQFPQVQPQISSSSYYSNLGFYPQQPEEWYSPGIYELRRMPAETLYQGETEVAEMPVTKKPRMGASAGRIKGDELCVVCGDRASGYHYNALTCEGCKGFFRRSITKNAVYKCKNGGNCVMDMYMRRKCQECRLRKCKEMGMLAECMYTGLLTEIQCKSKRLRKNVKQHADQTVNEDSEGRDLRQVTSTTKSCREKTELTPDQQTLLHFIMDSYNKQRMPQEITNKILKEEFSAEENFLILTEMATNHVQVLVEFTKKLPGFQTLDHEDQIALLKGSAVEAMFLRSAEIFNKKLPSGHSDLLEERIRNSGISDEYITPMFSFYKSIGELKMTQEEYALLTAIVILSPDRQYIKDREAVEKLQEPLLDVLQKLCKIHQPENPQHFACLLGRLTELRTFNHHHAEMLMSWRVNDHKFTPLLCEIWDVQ
Chain of Vitamin D3 receptor (Homo sapiens) (P11473 whole entry, looked up): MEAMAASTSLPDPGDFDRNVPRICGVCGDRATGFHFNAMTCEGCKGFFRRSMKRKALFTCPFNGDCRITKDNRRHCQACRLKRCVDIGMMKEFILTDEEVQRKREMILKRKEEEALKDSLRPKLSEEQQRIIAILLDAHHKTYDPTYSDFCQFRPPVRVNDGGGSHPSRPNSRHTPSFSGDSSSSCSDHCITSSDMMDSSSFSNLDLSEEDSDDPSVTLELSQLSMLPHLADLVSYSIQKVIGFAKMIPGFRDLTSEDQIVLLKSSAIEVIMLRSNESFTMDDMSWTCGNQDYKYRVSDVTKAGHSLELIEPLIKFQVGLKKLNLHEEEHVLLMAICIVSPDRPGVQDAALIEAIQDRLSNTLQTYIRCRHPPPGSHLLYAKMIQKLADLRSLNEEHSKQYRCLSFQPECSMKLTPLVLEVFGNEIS
Chain of Aryl hydrocarbon receptor (Homo sapiens) (P35869 whole entry, looked up): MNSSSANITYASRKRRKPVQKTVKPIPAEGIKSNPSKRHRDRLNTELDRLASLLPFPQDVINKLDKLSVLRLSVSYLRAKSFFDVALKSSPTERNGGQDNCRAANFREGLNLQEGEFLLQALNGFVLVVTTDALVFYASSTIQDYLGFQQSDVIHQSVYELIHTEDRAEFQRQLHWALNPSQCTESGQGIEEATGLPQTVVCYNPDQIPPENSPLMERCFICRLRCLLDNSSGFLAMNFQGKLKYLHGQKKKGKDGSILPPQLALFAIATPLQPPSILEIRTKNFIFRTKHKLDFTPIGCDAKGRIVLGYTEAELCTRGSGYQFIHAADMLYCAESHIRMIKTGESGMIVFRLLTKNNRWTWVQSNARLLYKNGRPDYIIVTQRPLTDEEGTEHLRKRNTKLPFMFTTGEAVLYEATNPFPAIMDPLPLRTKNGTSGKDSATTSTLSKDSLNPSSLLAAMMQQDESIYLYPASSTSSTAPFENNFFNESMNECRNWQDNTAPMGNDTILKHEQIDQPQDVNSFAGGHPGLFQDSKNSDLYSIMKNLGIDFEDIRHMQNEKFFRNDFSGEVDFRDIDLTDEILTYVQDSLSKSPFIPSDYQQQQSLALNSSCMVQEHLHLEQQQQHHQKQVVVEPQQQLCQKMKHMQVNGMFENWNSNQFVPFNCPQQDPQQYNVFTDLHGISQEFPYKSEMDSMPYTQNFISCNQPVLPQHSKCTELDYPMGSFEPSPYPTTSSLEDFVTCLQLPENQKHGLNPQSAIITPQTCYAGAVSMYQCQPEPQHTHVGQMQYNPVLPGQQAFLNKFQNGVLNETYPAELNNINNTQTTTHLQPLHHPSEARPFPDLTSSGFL

Cc1cc(NC(=O)C2=C(O)c3ccccc3S(=O)(=O)N2C)no1
inactive: [1] | [2] | [3] | [4] | [5] | [6] | [7] | [8] | [9] | [10] | [11] | [12] | [13] | [14] | [15]

N[C@@H](CCC(=O)N[C@@H](CS)C(=O)NCC(=O)O)C(=O)O
inactive: [1] | [2] | [3] | [5] | [6] | [7] | [8] | [9] | [10] | [12] | [16] | [14] | [15] | [17]

COc1ccc(S(=O)(=O)N2c3ccc(Cl)cc3[C@@](O)(c3ccccc3Cl)[C@H]2C(=O)N2CCC[C@@H]2C(N)=O)cc1OC
inactive: [1] | [2] | [3] | [18] | [5] | [6] | [7] | [8] | [9] | [10] | [11] | [12] | [13] | [16] | [14] | [17]

O=C1c2ccccc2C(=O)N1CCl
inactive: [1] | [3] | [4] | [18] | [5] | [6] | [7] | [8] | [10] | [11] | [12] | [13] | [19] | [16] | [20] | [14] | [15]

C[C@@H](O)[C@H]1C(=O)N2C(C(=O)O)=C(SCCN=CN)C[C@H]12
inactive: [1] | [3] | [4] | [18] | [5] | [7] | [10] | [12] | [13] | [19] | [16] | [20] | [14]

COC(=O)[C@@H]1[C@H]2C[C@H]3c4[nH]c5ccccc5c4CCN3C[C@@H]2CC[C@@H]1O
inactive: [1] | [3] | [4] | [5] | [6] | [7] | [8] | [9] | [10] | [11] | [12] | [16] | [14] | [17]

c1ccc2c(c1)ccc1c3ccccc3ccc21
inactive: [1] | [3] | [4] | [18] | [5] | [7] | [8] | [9] | [10] | [11] | [12] | [13] | [19] | [16] | [20] | [14] | [15] | [17]

NCCN1CCOCC1
inactive: [1] | [2] | [3] | [5] | [6] | [7] | [8] | [9] | [10] | [16] | [14] | [15]

CCOc1cc([N+](=O)[O-])c(OCC)cc1N1CCOCC1
inactive: [1] | [2] | [4] | [5] | [6] | [7] | [8] | [9] | [10] | [12] | [16] | [14] | [17]
